Test [1] can be described thus: qHTS Assay for Lipid Storage Modulators (AID 1519; calls by dose curve; as to activity change, negative = inhibition: % is scaled to controls: 0 for no effect and ±100 for the full control effect). The settings on record: Drosophila S3 cells, BODIPY lipid droplet/cell ratio, laser cytometry, cells loaded with oleic acid. In a few lines: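 Cells seeded at 5,000 per well were treated with compounds over a concentration series and loaded with oleic acid (400 uM, as added). Lipid droplet fluorescence (488 nm excitation, 500-530 nm channel) was read by laser-scanning cytometry and normalized to 20 uM Triacsin C.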
On the technique in general: qHTS replaces the single test concentration by a dilution series.

Test [2] can be described thus: Cell Viability - LYMP1-002 - Assay at 24 hr (AID 993). Also: % is scaled to controls: 0 for no effect and ±100 for the full control effect. The conditions noted are these: LYMP1-002 lymphoblastoid cells viability; series mostly up to 92.2 µM. In a few lines:
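Human lymphoblastoid LYMP1-002 cells (2500/well) treated 24 h at 37 °C; viability as intracellular ATP by CellTiter-Glo luminescence. Tetraoctylammonium bromide as positive control; AC50 from Hill-equation fits of qHTS concentration-response.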

Test [3] in a line: Cell Viability - LYMP2-006 (AID 978). Also: % is scaled to controls: 0 for no effect and ±100 for the full control effect; nearly all actives have a fitted effect of over 60% in size. The conditions noted are these: LYMP2-006 lymphoblastoid cell viability, qHTS; series mostly up to 92.2 µM. In a few lines:
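Human lymphoblastoid cells (LYMP2-006), 2500/well in complete medium, were treated with compound for 24 hr at 37 C. Cellular ATP was read by CellTiter-Glo luminescence after 30 min, and AC50 values came from Hill-equation fits of concentration-response data.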

A short description of test [4]: Cell Viability - LYMP2-007 (AID 979).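 Also: cells exposed to compound for 24 h before reading; 0% = DMSO only and the negative end = 92 µM tetraoctylammonium bromide; nearly all actives have a fitted effect of over 60% in size.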 The conditions noted are these: LYMP2-007 lymphoblastoid cell viability; series mostly up to 92.2 µM. In a few lines: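 Human lymphoblastoid LYMP2-007 cells (2500/well) preincubated 5 h at 37 C, then treated 24 h at 37 C in complete medium. Viability by CellTiter-Glo ATP luminescence after 30 min at room temperature; AC50 from Hill fits.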

Test [5] can be described thus: Cell Viability - LYMP2-008 (AID 980). Also: % is scaled to controls: 0 for no effect and ±100 for the full control effect; nearly all actives have a fitted effect of over 60% in size. The settings on record: LYMP2-008 lymphoblastoid cell viability, qHTS; series mostly up to 92.2 µM. Put shortly: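 LYMP2-008 lymphoblastoid cells (2500/well) plated 5 h, then treated 24 h at 37 C in complete medium. Viability read as intracellular ATP by CellTiter-Glo luminescence after 30 min at room temperature; AC50 from Hill fits.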

A short description of test [6]: Cell Viability - LYMP2-010 (AID 981). Also: % is scaled to controls: 0 for no effect and ±100 for the full control effect; nearly all actives have a fitted effect of over 55% in size. The settings on record: LYMP2-010 lymphoblastoid cell viability, qHTS; series mostly up to 92.2 µM. Put shortly:
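Human lymphoblastoid LYMP2-010 cells (2500/well) treated 24 h at 37 C in complete medium; viability read as intracellular ATP by CellTiter-Glo luminescence. AC50 from Hill fits of concentration-response data; tetraoctylammonium bromide positive control.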

Test [7] in a line: Cell Viability - LYMP2-012 (AID 982).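 Also: cellular ATP by luciferase luminescence where a drop means cytotoxicity; cells exposed to compound for one day before reading; 0% = DMSO only and full loss = 92 µM tetraoctylammonium bromide; nearly all actives have a fitted effect of over 55% in size.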 The conditions noted are these: LYMP2-012 lymphoblastoid cell viability qHTS; series mostly up to 92.2 µM.
Test [8] is described as follows: Cell Viability - LYMP2-014 (AID 983).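 Also: plate controls were DMSO only for no effect and 92 µM tetraoctylammonium bromide for full effect; nearly all actives have a fitted effect of over 50% in size.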 The settings on record: LYMP2-014 lymphoblastoid cells, viability qHTS; series mostly up to 92.2 µM. Put shortly: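 LYMP2-014 human lymphoblastoid cells, 2500/well, treated 24 h at 37 C in complete medium; viability by CellTiter-Glo ATP luminescence after 30 min at room temperature. AC50 from Hill fits of qHTS concentration-response; tetraoctylammonium bromide positive control.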

Test [9] in a line: Cell Viability - LYMP2-016 (AID 984). Also: % is scaled to controls: 0 for no effect and ±100 for the full control effect; nearly all actives have a fitted effect of over 55% in size. The settings on record: LYMP2-016 lymphoblastoid cell viability, qHTS; series mostly up to 92.2 µM. In a few lines:
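Human lymphoblastoid LYMP2-016 cells, 2500 per well, treated with compounds for 24 h at 37 C. Viability read as intracellular ATP by CellTiter-Glo luminescence after 30 min at room temperature; AC50 from Hill fits of concentration-response.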

A short description of test [10]: Cell Viability - LYMP2-018 (AID 985).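 Also: compound exposure lasted 24 hr at 37 °C; plate controls were DMSO only for no effect and tetraoctylammonium bromide at 92 µM for full effect; nearly all actives have a fitted effect of over 50% in size.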 The conditions noted are these: LYMP2-018 lymphoblastoid cells, viability (qHTS); series mostly up to 92.2 µM. In a few lines: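 Human lymphoblastoid LYMP2-018 cells, 2500/well, settled 5 hr at 37 C then exposed to compound 24 hr at 37 C; intracellular ATP measured by CellTiter-Glo luminescence. AC50 from Hill-equation concentration-response fits.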

The nature of test [11]: Cell Viability - LYMP2-020 (AID 986).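 Also: plate controls were DMSO only for no effect and tetraoctylammonium bromide at 92 µM for full effect; nearly all actives have a fitted effect of over 55% in size.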 The conditions noted are these: series mostly up to 92.2 µM. In a few lines: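 Human lymphoblastoid LYMP2-020 cells (2500/well) preincubated 5 h at 37 C, then treated 24 h at 37 C. Viability measured as intracellular ATP by CellTiter-Glo luminescence after 30 min at room temperature; AC50 from Hill fits.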
The nature of test [12]: Cell Viability - LYMP2-022 (AID 987). The settings on record: LYMP2-022 lymphoblastoid cell viability; series mostly up to 92.2 µM. Put shortly: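 LYMP2-022 lymphoblastoid cells (2500/well, complete medium) were treated with compounds for 24 hours at 37 C; intracellular ATP was then read by CellTiter-Glo luminescence after 30 min at room temperature. AC50 values were derived from Hill-equation fits.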

The nature of test [13]: Cell Viability - LYMP2-024 (AID 988).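 Also: plate controls were DMSO only for no effect and 92 µM tetraoctylammonium bromide for full effect; nearly all actives have a fitted effect of over 60% in size.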 The settings on record: LYMP2-024 lymphoblastoid cell viability; series mostly up to 92.2 µM. In a few lines: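 Human lymphoblastoid LYMP2-024 cells (2500/well) rested 5 hr, then treated with compound for 24 hr at 37 C in complete medium. Viability was measured as intracellular ATP by CellTiter-Glo luminescence. AC50 values came from Hill-equation fits.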

The nature of test [14]: Cell Viability - LYMP2-026 (AID 989). Also: % is scaled to controls: 0 for no effect and ±100 for the full control effect; nearly all actives have a fitted effect of over 50% in size. The settings on record: LYMP2-026 lymphoblastoid cell viability, qHTS; series mostly up to 92.2 µM. In a few lines:
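Human lymphoblastoid LYMP2-026 cells, 2500/well, exposed to compound 24 h at 37 C in complete medium. Viability as intracellular ATP by CellTiter-Glo luminescence; AC50 from Hill fits of qHTS concentration-response.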

Test [15] can be described thus: Cell Viability - LYMP1-002 - Assay at 40 hr (AID 994). The conditions noted are these: LYMP1-002 lymphoblastoid cell viability; series mostly up to 92.2 µM. Put shortly:
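LYMP1-002 human lymphoblastoid cells (2500/well, complete medium) were treated with compounds for 40 hr at 37 C. Intracellular ATP was measured by CellTiter-Glo luminescence, and AC50 values came from Hill-equation fits of concentration-response data; tetraoctylammonium bromide was the positive control.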

Test [16] has as its target Alpha-galactosidase A (Homo sapiens) (UniProt P06280). Description: Counterscreen for Glucocerebrosidase Inhibitors: qHTS Assay for Human alpha-Galactosidase at pH 4.5 (AID 992). Also: 0% is about no effect. The conditions noted are these: purified enzyme, fluorogenic substrate; series mostly up to 76.9 µM. In a few lines:
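Enzyme at 2 nM final was combined with compound (0.7 nM to 77 uM) and 80 uM 4-methylumbelliferyl alpha-D-galactopyranoside in 50 mM citric acid, 0.005% Tween-20, pH 4.5. After 20 min at room temperature, fluorescence was read (Ex 365/Em 440 nm); AC50 came from Hill fits.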
(In general: The purpose of a counterscreen is to sort out artefacts and off-target activity.)

The target in test [17] is alpha-glucosidase (Oryza sativa, rice) (UniProt Q653V4). Description: Counterscreen for Glucocerebrosidase Inhibitors: qHTS Assay for Rice alpha-Glucosidase at pH 5.0 (AID 997).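 Also: 0% = full activity with enzyme and -100% = basal without enzyme.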 The settings on record: rice alpha-glucosidase enzyme activity; series mostly up to 76.9 µM. Put shortly: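 Rice alpha-glucosidase (4 nM final) with 400 uM 4-methylumbelliferyl-alpha-D-glucopyranoside in citrate buffer pH 5.0, 20 min at room temperature, stopped at pH 10; fluorescence 365/440 nm, compounds 0.7 nM–77 uM, AC50 from Hill fits.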

Test [18] concerns the target DNA repair nuclease/redox regulator APEX1 (Homo sapiens) (UniProt P27695). Description: qHTS Validation Assay for Inhibitors of the Human Apurinic/apyrimidinic Endonuclease 1 (APE1) (AID 1705;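 also: TAMRA fluorescence gain over two minutes as APE1 cuts a quenched THF abasic duplex; % is scaled to controls: 0 for no effect and ±100 for the full control effect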). The settings on record: purified APE1 endonuclease activity, fluorescence, titration; series mostly up to 57.1 µM. Put shortly:
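Fluorogenic double-stranded THF abasic-site substrate (5'-TAMRA/3'-BHQ-2), 50 nM final. Enzyme preincubated with compound 15 min at room temperature, then substrate added. Kinetic fluorescence (ex 525/em 598 nm) read three times at 60 s intervals; activity taken as third-minus-first read difference.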

The nature of test [19]: Counterscreen for APE1 Inhibitors: Fluorescent Dye Displacement Validation Assay (AID 1707).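 Also: plate controls were ThO with dsDNA and no compound for no effect and ThO without dsDNA for full effect.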 The settings on record: fluorescent dye displacement from DNA; series mostly up to 57.1 µM. In a few lines: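 Thiazole Orange displacement from dsDNA: 250 nM ThO with 50 nM TAMRA-labelled abasic-site (tetrahydrofuran) duplex in 50 mM Tris-HCl pH7.5, 50mM NaCl, 2 mM MgCl2, 0.01% Tween-20. Loss of endpoint fluorescence (ex 480 nm, em 540 nm) flags DNA binders.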

The mark [20] stands for this setting: measured here: cell count channel max response.
Setting [21] is: measured here: lipid channel max response.

The results in this text go back to PubChem BioAssay (NCATS).

The structures appear in SMILES notation. “And” between values parts separate entries of the source, which are not always exact repeats. Identical values can stand only once. Inconclusive results are not listed. The source made the active and inactive calls. Unless noted, calls follow the shape of the dose curve; as a rule, active = well fitted curve in the direction sought with a large enough effect; inconclusive = small, poorly fitted or top-dose-only effect, or another doubt; inactive = no such curve, though single readings can be large; an effect the other way counts as inactive or inconclusive.

Chain of Alpha-galactosidase A (Homo sapiens) (P06280 whole entry, looked up): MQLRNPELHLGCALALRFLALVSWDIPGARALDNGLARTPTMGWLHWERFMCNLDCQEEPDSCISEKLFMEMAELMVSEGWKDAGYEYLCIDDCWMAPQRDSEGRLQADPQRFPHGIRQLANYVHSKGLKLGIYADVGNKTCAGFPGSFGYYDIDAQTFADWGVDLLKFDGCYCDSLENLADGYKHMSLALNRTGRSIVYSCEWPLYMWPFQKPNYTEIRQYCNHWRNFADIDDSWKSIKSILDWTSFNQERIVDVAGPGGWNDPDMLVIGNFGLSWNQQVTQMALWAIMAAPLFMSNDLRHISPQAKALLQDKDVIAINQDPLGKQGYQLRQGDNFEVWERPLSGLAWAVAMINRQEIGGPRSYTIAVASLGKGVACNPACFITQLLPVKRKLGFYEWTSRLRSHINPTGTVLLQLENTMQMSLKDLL
Chain of DNA repair nuclease/redox regulator APEX1 (Homo sapiens) (P27695 whole entry, looked up): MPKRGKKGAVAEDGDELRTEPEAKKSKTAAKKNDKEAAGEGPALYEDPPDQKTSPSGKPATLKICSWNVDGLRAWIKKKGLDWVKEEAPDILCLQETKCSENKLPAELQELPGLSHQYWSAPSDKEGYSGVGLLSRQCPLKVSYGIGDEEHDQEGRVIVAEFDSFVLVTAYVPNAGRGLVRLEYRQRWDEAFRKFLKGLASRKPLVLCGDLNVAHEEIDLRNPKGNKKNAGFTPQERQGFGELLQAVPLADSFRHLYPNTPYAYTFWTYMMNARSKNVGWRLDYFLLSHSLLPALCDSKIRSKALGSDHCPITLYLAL

As for `CCc1oc2ccccc2c1C(=O)c1cc(Br)c(O)c(Br)c1`, the activity change, negative = inhibition in test [1] (at 25.7 µM (top of the series)) is 0.0966% (inactive). Moreover, the max response in [1] (setting [20]) is -13%; in test [1] (setting [21]), -17.1%.

For `Oc1ccc(Cl)cc1Cc1cc(Cl)ccc1O`, the result in [2] was inactive.

For the compound `O=C(O)c1ccc(S(=O)(=O)N(Cl)Cl)cc1`, the result in [3], in test [4], in [5], in test [6], in test [7] and in test [8] was inactive. Further, the result in [9], in test [12], in [14] and in [2] was inactive. The Potency result in test [10], in [11], in test [13] and in test [15] was “inactive” throughout. Further, the activity change, negative = inhibition in test [1] (at 57.5 µM (top of the series)) was 9.84% (inactive). Besides, the max response in test [1] (setting [20]) came out at 17.1%; in [1] (setting [21]), 34.6%.

Turning to `CCCCC(CC)COC(=O)c1ccc(N(C)C)cc1` (centres undefined), the call in [3], in test [4], in [5], in [6], in test [7] and in [8] was inactive. Besides, the outcome in [9], in [12], in test [14] and in test [2] was inactive. For the same compound, the Potency result in [10], in test [11], in test [13] and in test [15] was “inactive” each time.

Consider `NC(N)=NCc1cccc(I)c1`, for which the result in [16], in test [17] and in test [19] was inactive. The activity change, negative = inhibition in [1] (at 57.5 µM (top of the series)) was 3.74% (inactive). Also, the max response in test [1] (setting [20]) is -19.1%; in [1] (setting [21]) it was -12.1%. Besides, the Potency result in [18] is “inactive”.

As for `OC[C@H]1O[C@@H]2O[C@H]3[C@H](O)[C@@H](O)[C@@H](O[C@H]4[C@H](O)[C@@H](O)[C@@H](O[C@H]5[C@H](O)[C@@H](O)[C@@H](O[C@H]6[C@H](O)[C@@H](O)[C@@H](O[C@H]7[C@H](O)[C@@H](O)[C@@H](O[C@H]8[C@H](O)[C@@H](O)[C@@H](O[C@H]1[C@H](O)[C@H]2O)O[C@@H]8CO)O[C@@H]7CO)O[C@@H]6CO)O[C@@H]5CO)O[C@@H]4CO)O[C@@H]3CO`, the call in test [3], in [4], in [5], in [6], in test [7] and in test [8] was inactive. Further, the outcome in test [9], in test [12], in test [14] and in test [2] was inactive. Besides, the Potency result in [10], in [11], in test [13] and in test [15] was “inactive” throughout.

Take `C/C=C/c1ccc(O)c(OC)c1`: the compound was classed as inactive in [3], in test [4], in test [5], in test [6], in [7] and in test [8]. In addition, the outcome in test [9], in [12], in [14] and in [2] was inactive. Besides, the Potency entry in test [10], in test [11], in test [13] and in [15] was “inactive” in each case.

For `COc1cc(N)c(Cl)cc1C(=O)NC1CCN(Cc2ccccc2)CC1`, the activity change, negative = inhibition in [1] (at 25.7 µM (top of the series)) is 0.953% (inactive); in [1] (at 57.5 µM (top of the series)) it was 9.3% (inactive). Besides, the max response in [1] (setting [20]) was -2.73% and -2.52%; in test [1] (setting [21]), -0.303% and 10.6%.
